Screening data: PubChem, National Center for Advancing Translational Sciences (NCATS)
Many of the other results were omitted from the sample, so hits are more common in it than they were.
Cycloheximide cs: Cycloheximide Counterscreen for Small Molecule Inhibitors of Shiga Toxin | cell reporter, cycloheximide protein synthesis inhibition counterscreen | max response, % | 300,000 tested, 12% active | AID 2314, 2010; in the data active means max response mostly above about 13%, no sharp cut-off; inactive means mostly below about 14%; further: read at 38.3 µM for the half of the compounds with a filed dose; 0% is about no effect
Shiga toxin inh: A qHTS for Small Molecule Inhibitors of Shiga Toxin; 290,000 tested, 9.2% active; AID 2315, 2010; inhibition, % at 38.7 µM; Vero cells, Shiga toxin protein synthesis inhibition reporter; in the data active means inhibition mostly above about 28%, no sharp cut-off; inactive means mostly below about 43%; further: 0% is about no effect
Giardia FBPA inh: qHTS Assay for Inhibitors of Fructose-1,6-bisphosphate Aldolase from Giardia Lamblia | 290,000 tested, 0.71% active | purified Giardia FBPA | Potency, µM (highest dose often 59.6 µM), for inactives: top-dose activity, negative = inhibition, most hits filed as inhibitors | A8B2U2 | AID 2451, 2010; further: potency means the concentration at half of the fitted maximal effect; on the % scale 0 is the no-effect control and ±100 the full control effect; nearly all actives have a fitted effect of over 55% in size
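40 nM FBPA preincubated 10 min at RT with compound (up to 57.5 uM final), then substrate plus GAPDH/TPI/NAD/arsenate coupling and diaphorase/resazurin added. Fluorescence read after 20 min at RT, 525/598 nm.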
RE007 growth inh: qHTS Assay for Inhibitors of the HIV-1 protein Vpr; S. pombe RE007 Vpr strain, BacTiter-Glo ATP luminescence, 24 h; Potency, µM (titrated, usually from 92.2 µM), for inactives: top-dose activity change, negative = less growth, actives largely listed as inhibitors; 360,000 tested, 0.21% active; active means well fitted falling curve with a large enough effect; inconclusive means small, poorly fitted or top-dose-only effect; inactive means no such curve, though single readings can be large or run the other way; further: potency means the concentration at half of the fitted maximal effect; on the % scale 0 is the no-effect control and ±100 the full control effect; nearly all actives have a fitted effect of over 50% in size
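Fission yeast RE007 carrying one integrated HIV-1 vpr copy, seeded at OD 0.01 in PMG+AL medium with 23 nL pinned compound. Grown 24 h at 30 degrees; viability read by BacTiter-Glo luminescence after 5 min.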
LmPK inhibitor: qHTS Assay for Inhibitors of Leishmania Mexicana Pyruvate Kinase (LmPK) | purified LmPK, Kinase-Glo ATP luminescence, 1 h | Potency, µM (doses to about 57.5 µM), without a hit: at the top dose activity change, negative = inhibition, hits mostly inhibitors | 290,000 tested, 0.37% active | AID 1721, 2009; further: potency means the concentration at half of the fitted maximal effect; on the % scale 0 is the no-effect control and ±100 the full control effect
Target sequence (Q27686 whole entry, looked up): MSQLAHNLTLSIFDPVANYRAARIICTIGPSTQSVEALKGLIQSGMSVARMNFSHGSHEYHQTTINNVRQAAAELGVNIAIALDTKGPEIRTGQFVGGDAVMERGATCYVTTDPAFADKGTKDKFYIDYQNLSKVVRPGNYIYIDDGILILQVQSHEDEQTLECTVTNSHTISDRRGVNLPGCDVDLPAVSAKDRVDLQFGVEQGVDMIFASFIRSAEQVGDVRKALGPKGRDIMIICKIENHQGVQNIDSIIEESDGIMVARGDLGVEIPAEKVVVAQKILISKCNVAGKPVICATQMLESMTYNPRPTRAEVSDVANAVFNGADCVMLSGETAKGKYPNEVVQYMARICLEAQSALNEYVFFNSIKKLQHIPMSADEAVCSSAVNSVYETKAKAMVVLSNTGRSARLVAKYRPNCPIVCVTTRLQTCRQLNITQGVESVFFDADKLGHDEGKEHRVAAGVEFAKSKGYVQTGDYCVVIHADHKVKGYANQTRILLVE
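qHTS format; LmPK 0.1 nM; substrates PEP 0.5 mM and ADP 0.1 mM. One-hour room-temperature incubation, then coupled luciferase luminescence; 0.5 nM enzyme wells mark activation.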
Tb PYK inh: qHTS of Trypanosoma Brucei Inhibitors; TbPYK enzyme, Kinase-Glo Plus ATP luminescence, 45 min; pyruvate kinase (Trypanosoma brucei), Q57TT1; Potency, µM (highest dose often 76.8 µM), inactives show at the top dose activity, negative = inhibition, most hits filed as inhibitors; 410,000 tested, 0.12% active; further: potency means the concentration at half of the fitted maximal effect; on the % scale 0 is the no-effect control and ±100 the full control effect; nearly all actives have a fitted effect of over 50% in size
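Glycolytic pyruvate kinase of T. brucei was incubated with substrate, test compound and 130 uM ADP for 45 minutes at room temperature. Luminescent Kinase-Glo Plus signal was measured after 10 minutes.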
* marks the source's active call; other numbers are inactive results; u = inconclusive; x = no result shown; [ ] = remark or other dose. Unless noted, the call rests on the fitted dose curve; in most records, active means well fitted curve in the direction sought with a large enough effect; inconclusive means small, poorly fitted or top-dose-only effect, or another doubt; inactive means no such curve, though single readings can be large; an effect the other way counts as inactive or inconclusive.

SMILES	Cycloheximide cs	Shiga toxin inh	Giardia FBPA inh	RE007 growth inh	LmPK inhibitor	Tb PYK inh
O=C(c1ccc(F)cc1F)N1CCC(c2nc(-c3ccc(S(=O)(=O)N4CCCC4)cc3)no2)CC1	x	x	x	x	x	3%
COC(=O)c1ccccc1NC(=O)c1sc(N)nc1C	7	13	3%	-1%	5%	2%
Cc1nn(Cc2c(F)c(F)c(F)c(F)c2F)c(C)c1NC(=O)c1cccc(COc2ccc(Cl)cc2)c1	83*	136*	8%	-17%	2%	-19%
CCCCCN1CN(S(=O)(=O)c2cccs2)c2nc3ccccc3nc21	16*	28	-6%	-10%	7%	4%
CC(=O)Nc1ccc(O)c(-c2nc3ccccc3s2)c1	49*	131*	-6%	-12%	3%[11.5 µM]	1%
O=C(NCc1ccco1)c1ccc2ccccc2c1	36*	79*	-10%	-11%	-10%	2%
C[C@@H]1CN([C@H](C)CO)C(=O)CCCn2nncc2CO[C@@H]1CN(C)C(=O)C1CC1	x	x	x	11%	x	4%
Cn1cccc1/C=N/NC(=O)c1cccs1	42*	74*	x	-19%	-12%	-2%
COc1cccc2sc3ccc(C#CC4(N)CCCCC4)cc3c(=O)c12	32*	64*	-3%	-8%	3%	-6%
CCCCNC(=S)N1CCN(c2nc3ccccc3s2)CC1	-2	-2	0%	-2%	-2%	-2%
CC1CN(C(=O)N2CCC(C(=O)NCCCc3ccccc3)CC2)c2ccccc2O1 (stereo unspecified)	x	x	x	x	x	-7%
CC(C)CC(=O)NC(=S)Nc1sc2c(c1C(N)=O)CCC2	16	30	-11%	-6%	0%	-7%
COc1cccc(CNC(=O)CCCN2C(=O)CSc3c2c(C)nn3-c2ccccc2)c1	x	x	x	x	x	-2%
COC(=O)[C@@]1(Cc2ccccc2)[C@H]2c3cc(C(=O)N(C)C)n(C[C@H](O)CO)c3C[C@H]2CN1C(=O)c1ccccc1	x	x	2%	x	x	x
Cc1ccc(N=c2c([N+](=O)[O-])nn(-c3ccc(Cl)cc3)n2O)cc1C	18	26	-14%	-9%	0%	-4%
O=C(Nc1ccccc1)ON=C1CCCC1	23*	39	1%	-23%	-27%	0%
CN(C)c1ccc(/C=N/NC(=O)c2ccc3c(c2)OCO3)cc1	39*	91*	-5%	9%	-13%	-2%
Cc1csc2ncnc(N3CCN(C(=S)Nc4ccc(F)cc4F)CC3)c12	-2	18	-3%	83%	-3%	-4%
COCC(=O)n1nc(NCc2ccc(OC)cc2)nc1NCc1ccc(OC)cc1	-1	-5	-6%	9%	-3%	u
O=C(CCN1C(=O)c2ccccc2S1(=O)=O)Nc1nc2c(s1)CCCC2	18*	122*	-6%	10%	4%	-5%
O=C(OCC(=O)N1CCc2ccccc21)[C@@H]1CCCN1S(=O)(=O)c1ccccc1F	x	x	x	9%	x	0%
CCc1ccc(Nc2ncnc3nc[nH]c23)cc1	27*	62*	-3%	-2%	0%	-17%
Cc1c(C(=O)Nc2ccc(F)cc2F)oc2ccc3c(c12)C(=O)CC(C)(C)O3	x	x	x	x	x	-2%
CCOC(=O)C(=O)Nc1nccs1	-6	21	-16%	14%	1%	4%
Cc1cccc(N=C/C(C(=O)C(F)(F)F)=C(\O)c2ccco2)c1	-1	-5	19%	x	-5%	-9%
SMILES	Cycloheximide cs	Shiga toxin inh	Giardia FBPA inh	RE007 growth inh	LmPK inhibitor	Tb PYK inh
c1ccc2c(c1)[nH]c1c3ccccc3sc21	41*	72*	-4%	x	4%	-2%
Cc1ccc(S(=O)(=O)N2CCCC2C(=O)Nc2nc3ccccc3s2)cc1 (stereo unspecified)	14*	7	-13%	-3%	3%	-10%
O=C(O)Cc1cc(F)c(S(=O)(=O)N2CCN(S(=O)(=O)c3ccc4c(c3)OCCO4)CC2)cc1F	-7	-5	x	x	x	x
COc1ccc(CC(=O)Nc2sc3c(c2C(=O)Nc2cccc(C)c2)CCCCC3)cc1	x	x	x	x	x	1%
COc1ccc2[nH]c3c(N4CC(C)OC(C)C4)ncnc3c2c1 (stereo unspecified)	9	-8	-21%	-15%	1%	-8%
CCc1ccccc1NC(=O)c1ccc(=O)n(Cc2ccc(F)cc2)c1	x	x	x	x	x	2%
Cc1ccc(Nc2nc(CSc3nnc(-c4ccc(F)cc4)n3C)cs2)cc1	32*	123*	-4%	-18%	2%	3%
Cc1ccc(CNC(=O)CN2C(=O)C3(SCC(=O)N3c3cc(C)cc(C)c3)c3ccccc32)cc1 (stereo unspecified)	x	x	x	x	x	5%
CCc1ccc(NC(=O)c2cccc(C(=O)Nc3ccc(CC)cc3)n2)cc1	13	42	10%	5%	4%	-6%
COc1cccc(C(=O)CN2C(=O)C(C)(C)Oc3ccc(C(=O)N4CCCCCC4)cc32)c1	31*	6	7%	-3%	1%	1%
CCC(=O)Nc1cccc(NC(=S)NC(=O)c2ccccc2C)c1	48*	72*	-8%	-15%	-2%	-2%
Cc1cccc(Nc2ccccc2C(=O)OCC(=O)NCc2ccco2)c1C	19	30	0%	-2%	0%	-1%
Cc1cc(C(=O)CSc2n[nH]c(N)n2)c(C)n1-c1ccc2c(c1)OCO2	10*	38	5%	6%	3%	-7%
O=C(O)C1=C[C@@H](C2CC2)C[C@@H](OCc2ccc(CO)cc2)O1	1	6	14%	3%	5%	-2%
Cc1c(Cl)cccc1NC(=O)C1CCCN(c2nnc(-n3c(C)ccc3C)s2)C1 (stereo unspecified)	x	x	x	x	x	0%
O=C(N=Nc1c(O)[nH]c2ccccc12)Nc1ccccc1	x	x	x	-2%	x	30%
CC(C)C(=O)Nc1nnc(CCc2ccccc2)s1	19*	30	13%	x	2%	2%
O=C(Nc1cccc2ccccc12)N1CC=C(c2ccccc2)CC1	-4	35	1%	-3%	-2%	0%
Fc1ccc(-c2csc(N3CCSCC3)n2)cc1	32*	98*	-3%	-13%	-2%	3%
O=C(O/N=C1\CCS(=O)(=O)c2sccc21)c1c(F)cccc1F	14*	7	-1%	-4%	-1%	2%
C/C(=N\OCc1cccc(C(=O)O)c1)c1ccc(Cl)cc1	78*	125*	26%	u	-18%	-5%
COc1ccc(-c2cc(=Nc3c(C)n(C)n(-c4ccccc4)c3=O)c3ccccc3o2)cc1	41*	48*	-17%	-16%	-3%	0%
c1cc(CSc2nnc(-c3ccc4c(c3)OCO4)o2)ccn1	44*	88*	7%	9%	1%	0%
COc1ccc(-n2c(=O)c3sc4ccccc4c3n(C)c2=O)cc1	x	x	x	x	x	4%
Cc1csc2ncnc(NCCc3ccccn3)c12	5	-19	-15%	-12%	-7%	4%
CCCCCCN1CC(O)=C(c2nc3ccccc3[nH]2)C1=N	-2	12	22%	-8%	5%	0%
